A selection: hits, their analogues and other compounds. The true share with any hit is near 12%.
Cav3 T inh: inhibitors of human Cav3.2 T-type calcium channel; O95180; Cav3.2-expressing cells, Fluo-4 calcium fluorescence FDSS; stronger effect = lower value; hit rate 4% among 100,000; B-score at 10 µM;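 active = single-dose well whose peak fluorescence ratio is a statistical outlier from its plate by either plate-standardised score or position-corrected B-score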
PostGolgi yeast: growth inhibition of a yeast mutant, post-Golgi transport screen | post-Golgi transport phenotypic cell assay | inhibition, % at 10 µM | hit rate 0.9% among 98,000;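 also: yeast cells grown in 1536-well plates; yeast grown about 18 h at 30C before absorbance read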
D1 allo mod: allosteric modulators of human D1 dopamine receptor. hit rate 5.9% among 58,000. B-score at 10 µM. P21728. HEK293 D1, CRE-luciferase, dopamine EC30 potentiation; actives deviate in either direction;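 active = luminescence count or its row- and column-corrected plate score outside the 99.7% band of the plate's sample wells, on either side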
Target sequence (P21728 whole entry, looked up): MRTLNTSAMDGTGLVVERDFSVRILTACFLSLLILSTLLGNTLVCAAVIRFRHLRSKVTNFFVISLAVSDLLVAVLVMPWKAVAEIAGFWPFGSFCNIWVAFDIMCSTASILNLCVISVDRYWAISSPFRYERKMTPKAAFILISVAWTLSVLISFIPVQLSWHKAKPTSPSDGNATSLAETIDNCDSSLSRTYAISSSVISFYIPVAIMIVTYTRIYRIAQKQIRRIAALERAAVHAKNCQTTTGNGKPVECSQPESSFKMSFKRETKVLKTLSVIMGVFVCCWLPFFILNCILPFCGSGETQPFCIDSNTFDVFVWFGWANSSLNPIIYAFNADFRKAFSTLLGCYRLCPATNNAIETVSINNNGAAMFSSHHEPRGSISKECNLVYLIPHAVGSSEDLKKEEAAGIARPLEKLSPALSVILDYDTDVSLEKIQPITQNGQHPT
PostGolgi ctrl: yeast control strain growth, post-Golgi counter-screen. efflux-deficient yeast background strain, growth absorbance A615, 16 h. inhibition, % at 10 µM. hit rate 5% among 98,000. AID 738
PLAP activator: human PLAP activation. P05187. purified PLAP enzyme, luminescent substrate read-out; stronger effect = higher value. activation fold at 20 µM. hit rate 1.2% among 96,000; in the data active = activation fold above about 2
hDAT+cocaine: modulates human dopamine transporter uptake under cocaine. Q01959. LLC-PK1 hDAT cells, [14C]-dopamine uptake with cocaine IC80; actives deviate in either direction. B-score at 10 µM. hit rate 1.3% among 110,000;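 active = Z score or B-score, a plate-position-corrected score, falls beyond the plate's 99.7% confidence bounds, in either direction; inactive = both scores lie inside the 99.7% bounds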;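 also: scored against the spread of the other compound wells on the same plate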
* = called active by the depositor; x = no result shown. Rule as the data show it, unless noted: active = inhibition above about 30%; inactive = the rest.

SMILES	Cav3 T inh	PostGolgi yeast	D1 allo mod	PostGolgi ctrl	PLAP activator	hDAT+cocaine
CSc1ccccc1NC(=O)CN(C1CCCCC1)S(C)(=O)=O	0.71	0	x	4	2*	1.1
Cc1cc(Cl)ccc1N(CC(=O)N=Nc1c(O)[nH]c2ccccc12)S(C)(=O)=O	-1.6	4	x	10	2.1*	2.2
CCOC(=O)C1CCCN(c2c(NCCCN(CC)c3ccccc3)c(=O)c2=O)C1 (stereo not drawn)	1.5	2	0.7	35*	1	0.031
COC(=O)Cc1ccc(NC(=O)c2ccc(C(C)(C)C)cc2)cc1	-5.2*	-13	x	-3	0.8	0.017
CS(=O)(=O)N(CC(=O)N1CCC(C(N)=O)CC1)c1ccc(Oc2ccccc2)cc1	0.068	-4	-0.52	5	1.2	-0.69
O=C(NNS(=O)(=O)c1ccc([N+](=O)[O-])cc1)c1cnn(-c2ccccc2)c1-n1cccc1	-0.37	-5	x	-6	x	-0.0089
COc1ccccc1C(=O)Nc1ccc(S(=O)(=O)Nc2cc(C)on2)cc1	0.81	1	1	-6	1.1	1.5
O=C1CCCC2=C1C(c1cccs1)Nc1ccc3ncccc3c12 (stereo not drawn)	1.5	0	x	6	1.1	0.37
CCc1nc(SCc2cccnc2)[nH]c(=O)c1C	-0.051	0	0.11	7	0.9	0.8
COc1ccccc1S(=O)(=O)Cc1ccc(C(=O)N2CCN(c3ccc(C)cc3)C(C)C2)o1 (stereo not drawn)	-0.85	3	-2.8*	10	1.4	1.6
COc1cc(-c2nnc(SC(C)C(=O)Nc3c(C)n(C)n(-c4ccccc4)c3=O)o2)cc(OC)c1OC (stereo not drawn)	0.33	13	x	-6	2*	0.17
COC(=O)CSc1nc2ccccc2o1	1.2	4	-0.1	-3	1	-0.33
N#C/C(=C\c1cn[nH]c1-c1ccccc1)C(=O)NC1CCCCCC1	-2.9	-6	x	11	1.5	2.1
Cc1ccc(=O)n(C(C(=O)NCc2ccco2)C(=O)c2ccc(F)cc2)c1 (stereo not drawn)	-0.13	-8	0.93	-4	1.4	0.21
CC(C)c1ccc(N(CC(=O)NCCSC(C)(C)C)S(C)(=O)=O)cc1	-0.041	-1	x	9	1.6	-1.7
O=C(Cc1ccc(-c2ccccc2)cc1)NCCN1CCOCC1	0.25	2	x	7	1.6	-0.7
O=C(NNC1=C(C(=O)C(F)(F)F)CCC1)c1ccccc1O	-6.3*	3	x	1	1.8	0.1
CCC(C(=O)NCc1ccc(F)cc1)N(Cc1ccco1)C(=O)c1snc(C(N)=O)c1N (stereo not drawn)	-0.0032	3	0.022	11	0.8	4.3*
COc1cccc(C(c2nnnn2Cc2ccco2)N2CCN(c3cccc(C)c3C)CC2)c1OC (stereo not drawn)	-6.9*	-5	-0.0079	20	1.4	0.065
Cc1cc(C(=O)Nc2c(C)nn(Cc3c(Cl)cccc3Cl)c2C)no1	0.015	-8	-0.47	33*	1.2	-0.48
COC(=O)c1ccc(=O)n(Cc2ccc3c(c2)OCO3)c1	-0.84	0	-0.12	11	1	-0.025
O=C(Cc1cn2ccsc2n1)Nc1ccccn1	-1.9	13	0.47	-2	1	-2
COc1cc(CNC(=O)c2ccc3c(c2)S(=O)(=O)c2ccccc2C3=O)cc(OC)c1	1.2	x	x	x	x	0.22
COC(=O)c1cc2c(-c3ccccc3)c(C)c3ccccn3c-2c1C(=O)OC	-0.19	5	x	42*	1.2	0.86
COc1ccc(Cn2c3nc4ccccc4nc3c3c(=O)n(Cc4ccco4)c(C)nc32)cc1	x	x	2.9	x	1.9	x
SMILES	Cav3 T inh	PostGolgi yeast	D1 allo mod	PostGolgi ctrl	PLAP activator	hDAT+cocaine
COc1ccccc1NC(=O)CSc1nnc(COc2ccc(Cl)cc2)n1Cc1ccco1	-2.5	7	-1.2	26	1.2	-0.31
CCN(CC)c1nc2ccccc2nc1C(C#N)C(=O)NCCCOC (stereo not drawn)	-2.5	9	2.3	26	1.2	0.02
CCCCCOC(=O)C1=C(C)NC(=O)NC1c1ccccc1OCC (stereo not drawn)	-5.7*	-1	-0.21	15	1.1	0.046
O=C1CC(c2cccc(Cl)c2)c2cc3c(cc2N1)CCC3 (stereo not drawn)	-1.2	1	x	89*	0.9	-0.31
CCOC(=O)c1ccc(NC(=O)CSc2nnnn2CCCO)cc1	-0.35	1	-1.1	6	0.9	1.1
Cc1nc(SCC(=O)c2c[nH]c3ccccc23)n[nH]1	-0.19	-4	-1.1	32*	0.9	-0.81
COC(=O)c1cc(S(=O)(=O)n2nc(C)c(Br)c2C)c(Cl)cc1Cl	1.2	5	x	-1	1	x
CCOC(=O)n1c(=O)n(Cc2ccccc2)c2ccccc21	-1.6	12	x	12	0.9	-0.069
Cc1cccc(-n2c(N)c(C(=O)NCCN3CCOCC3)c3nc4ccccc4nc32)c1	-0.21	30*	0.22	-2	1.7	1.8
Cc1cc(=O)[nH]c(-n2[nH]c(C)cc2=O)n1	1.1	3	x	4	2.2*	-0.14
COc1ccc(Cl)cc1NC(=O)CCc1ccccc1	-4.6*	-7	x	8	0.9	-0.48
Cc1nc2ccc(S(=O)(=O)c3ccc4nc(C)[nH]c4c3)cc2[nH]1	0.9	7	x	3	1.3	0.0065
COc1ccc2[nH]c3c(NCCCN4CCCC4=O)ncnc3c2c1	1.1	-3	x	11	1	2.9*
O=C(c1ccc(Cl)cc1)N1CCCCC(Sc2nnc(-c3ccc4c(c3)OCO4)o2)C1=O (stereo not drawn)	x	5	-10*	24	x	x
Cc1ccc(C(=O)NNC(=O)c2cc(OCC(F)(F)F)ccc2OCC(F)(F)F)cc1	-1.2	-5	x	4	1.1	0.96
CN1CCN(CC(=O)Nc2nc(-c3ccccc3)cs2)CC1	x	0	x	7	1.2	x
O=C(OCC(=O)N1CCN(C(=O)c2ccco2)CC1)c1cc(-c2ccccc2)nc2ccccc12	-0.12	44*	x	47*	1.5	1.1
CC(C)N1CC(O)=C(c2nc3ccccc3[nH]2)C1=N	1	12	-2	-3	2.5*	0.83
CC1CCCC(C)N1C(=O)c1cc(F)c(F)cc1Cl (stereo not drawn)	0.23	-6	0.59	37*	0.9	-0.59
COc1ccc(-c2n[nH]c(C)c2-c2cnn(-c3ccccc3)c2)c(O)c1C	-0.099	-12	x	50*	1.3	-1.2
CCC(C)NC(=O)NC(=O)N(C1CCCCC1)S(C)(=O)=O (stereo not drawn)	0.32	3	x	9	0.9	-0.37
CC(C)(C)n1nc(-c2ccc(F)cc2)c2c(N)ncnc21	-0.11	-16	x	57*	1	1.1
Cc1cc([N+](=O)[O-])ccc1NC(=S)NC(=O)C(c1ccccc1)c1ccccc1	-1.3	7	x	46*	1.1	0.17
